# Source: the supplement of paper PMC3334620
# Over roughly 33,000 sequences, “E-score (-0.5 to 0.5)” has its median near -0.054; the highest 2% begin near 0.35. The list comes from a sample in which the highest values are over-represented; it also holds similar and randomly drawn sequences.
# Molecular target: T1, Stb5 (UniProt P38699)
# T1 sequence: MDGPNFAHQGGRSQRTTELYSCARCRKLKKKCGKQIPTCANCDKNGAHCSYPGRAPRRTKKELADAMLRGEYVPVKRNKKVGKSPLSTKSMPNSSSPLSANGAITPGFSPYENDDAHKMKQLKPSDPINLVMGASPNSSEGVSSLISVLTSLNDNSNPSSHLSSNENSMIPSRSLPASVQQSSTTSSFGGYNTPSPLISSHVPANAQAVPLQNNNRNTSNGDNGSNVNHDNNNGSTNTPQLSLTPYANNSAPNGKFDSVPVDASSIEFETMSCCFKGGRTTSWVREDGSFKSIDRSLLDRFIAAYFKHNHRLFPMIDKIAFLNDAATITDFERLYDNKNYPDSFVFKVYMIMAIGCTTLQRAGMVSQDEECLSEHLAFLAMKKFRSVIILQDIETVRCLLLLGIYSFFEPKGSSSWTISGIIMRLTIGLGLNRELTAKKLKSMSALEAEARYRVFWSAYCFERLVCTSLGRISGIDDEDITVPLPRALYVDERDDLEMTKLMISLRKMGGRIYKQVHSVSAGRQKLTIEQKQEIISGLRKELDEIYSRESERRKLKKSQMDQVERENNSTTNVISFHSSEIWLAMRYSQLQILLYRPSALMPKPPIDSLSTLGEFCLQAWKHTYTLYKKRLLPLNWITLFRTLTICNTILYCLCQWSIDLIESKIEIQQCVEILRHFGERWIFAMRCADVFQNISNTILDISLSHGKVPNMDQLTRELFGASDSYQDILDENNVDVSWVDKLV
# Experiment: PBM E-score (8-mer binding enrichment) (E-score (-0.5 to 0.5)); higher = stronger / more preferred TF binding
# Conditions: protein concentration: 200 nM; construct: GST-full length
# Description: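 Universal 'all 10-mer' protein binding microarrays (Agilent AMADID 015681) probed with GST-tagged S. cerevisiae TFs (full-length or DBD) made by in vitro transcription/translation (PURExpress), about 100-200 nM. Bound TF was detected with fluorescent anti-GST. Each ungapped 8-mer (which stands for itself and its reverse complement) is scored by the PBM enrichment score (E-score), a modified Wilcoxon-Mann-Whitney statistic from -0.5 to +0.5, computed with the Universal PBM Analysis Suite. Scale: above 0.35 generally sequence-specific binding.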
row,Sequence,PBM E-score
1,AAGTAGCG,0.0894
2,CCGAAGCG,0.225
3,AAATGTTC,-0.138
4,AGTTCCGC,0.361
5,GGTACTTA,0.233
6,AACCCGGG,0.262
7,GAGCTCGA,-0.257
8,CGCCGTTA,0.356
9,CGAGGTGC,-0.146
10,ACTGCGAC,0.202
11,CCAGCAGC,-0.12
12,AAATCCGT,0.281
13,ACGGCGTC,0.392
14,AGACTTGG,-0.17
15,AGCGCCGA,0.342
16,ATCGGACC,0.398
17,GACCGGAC,0.387
18,CGCTGTTA,0.445
19,CGCTAGAG,0.0369
20,ATAGCCGC,0.312
21,CCGCTACG,0.355
22,CGGCATGA,0.367
23,AATACTGC,-0.0596
24,AGACCGAC,0.385
25,AGCGACTG,-0.328

row,Sequence,PBM E-score
1,AAGGCGGA,0.292
2,AAGAGTGA,-0.258
3,ACTCATAT,-0.0119
4,AGCTGTGA,-0.266
5,CCCCTCAC,-0.231
6,CCTCTATA,-0.232
7,CTCGGTGC,0.148
8,AATGCCAT,-0.0216
9,GTACCGAC,0.382
10,ATGTCCGC,0.443
11,ACCCCCTC,-0.265
12,CACCGGAG,0.379
13,CCCATGGG,-0.194
14,CCGCTCGA,0.328
15,ACCGACGT,0.355
16,CATGCCGG,0.344
17,AAGTCCAT,0.0307
18,CCAATCTA,-0.0421
19,ATCGGACG,0.305
20,ATACATGG,-0.155
21,ACTCGACT,-0.224
22,CGGTTCAG,-0.0792
23,CACTGTCA,-0.352
24,AATGCCCT,-0.168
25,CCTGATAA,-0.0146

row,Sequence,PBM E-score
1,AGCGGCGC,0.363
2,AGGTCCTG,-0.205
3,TCGACAAA,-0.183
4,AACGCCAT,-0.106
5,CGGCTATA,0.367
6,CGGGCCGA,0.327
7,CCAATTTA,0.119
8,GACCGGTA,0.231
9,AGGCGGTA,0.287
10,ATCGGTGC,0.324
11,ATCGCCGC,0.385
12,GGGACTCA,-0.0395
13,ACTCGTCA,-0.163
14,AAGGAGGT,-0.0343
15,CAGTGCGC,-0.135
16,TGTAACAA,-0.111
17,GTTGAGGA,-0.203
18,ACACCGGT,0.421
19,ACCACTGA,-0.202
20,AGTCCCGC,0.358
21,CGGAATTC,0.0284
22,AGAACTAA,0.0894
23,ACGCCAGC,-0.181
24,GCACCACA,-0.0487
25,AACGTCCA,-0.0958

row,Sequence,PBM E-score
1,CGCTCCGA,0.231
2,CAGGTGTA,-0.204
3,ACCCTGAC,-0.0664
4,AAACGAGC,-0.209
5,ACGCCGCT,0.383
6,CCACATTC,-0.0853
7,CCCCGCCC,0.43
8,AGCGGTAA,0.34
9,GAGGTATC,-0.0164
10,ATGCCGTG,0.144
11,ATCGGATA,0.19
12,ATATCGGA,0.166
13,AGGAATAT,-0.0199
14,CGCCGCCG,0.369
15,ACCGCCTC,0.313
16,ACAGACCC,-0.00703
17,AGCCCGAG,0.05
18,ATAGCCCA,-0.245
19,AAACTCCG,0.463
20,CCACCGAG,0.0738
21,AGCACCAC,-0.0526
22,GGGCATGA,-0.083
23,CACCAGCG,-0.06
24,GAAGTTCC,0.0956
25,CGCGGTGA,0.359

row,Sequence,PBM E-score
1,AGTTCGGA,0.208
2,TATCCCGA,0.18
3,ATCGCCTG,-0.215
4,ACCCGACC,0.279
5,AGCGGCGA,0.317
6,CGGCCATC,0.157
7,CCGCCGAC,0.356
8,ACCGGGCA,0.276
9,AACCCGTG,-0.0372
10,CTGGCCTC,-0.252
11,ATACCGTA,0.259
12,CGGTGAAG,0.12
13,CGCCGATA,0.36
14,AGGGCTCA,-0.23
15,AGGGCCCT,-0.173
16,ACCACAGA,-0.0655
17,GCACCGTA,0.248
18,ACGTTGAA,-0.0556
19,ATACCGCA,0.325
20,AGTCTCCG,0.264
21,CTATCCGC,0.0573
22,AGGACCGC,0.397
23,GGGTTATA,0.257
24,AGCGGACG,0.284
25,ACGACGGC,0.146

row,Sequence,PBM E-score
1,ACGGACCG,0.297
2,TAACCCGA,0.225
3,GGGCGCCC,0.147
4,TACCGGCA,0.31
5,ACGCGCCT,0.013
6,ATCGGGGG,0.289
7,GAGTGGGC,0.0251
8,ATGACCGA,0.31
9,CGGTCTCA,0.376
10,CACAGCGG,0.286
11,AAGTCGGT,0.324
12,AAAGGTTG,-0.192
13,ACCCCCGC,0.398
14,ACCAGATC,-0.153
15,ATACCGAG,0.224
16,AGCCGGCG,0.248
17,AGTCGAAT,-0.199
18,AGTCCGAA,0.299
19,GTCGGTGA,0.374
20,CTCGTCCA,-0.102
21,GGCGGTGA,0.376
22,CACTACTA,-0.117
23,GAGACCGA,0.257
24,ATGCCGGG,0.287
25,GGTCGCGA,-0.0386

row,Sequence,PBM E-score
1,GTACTCAA,-0.185
2,ACTGTATG,-0.0542
3,GGGCGGCA,0.323
4,CGGAAATC,0.0555
5,AGAAAACA,-0.128
6,CAACACCG,0.408
7,AGCACGAC,-0.2
8,ACACCCGG,0.234
9,ACCAAACG,0.0282
10,AACGGCAG,0.107
11,GCGCTAGA,0.112
12,AGGCGGTC,0.258
13,CGCAGAGC,-0.0211
14,GACCCCCA,-0.201
15,CGTCCGCC,0.338
16,ACCAAAAG,-0.113
17,ACGGGCAT,0.363
18,CTTACCCC,0.222
19,CAGCAAGG,-0.369
20,GGCACCCA,-0.036
21,ATGTGGTA,-0.222
22,CTTGGGCA,-0.0874
